From PubChem BioAssay (EPA / NIEHS)
Records with an inconclusive call do not appear. Activity calls are given as the source filed them. The calls were made as follows: active = hit-call score of the fitted dose curve at least 0.9, where 1 is the maximum; inconclusive = response in the unintended direction; inactive = score below 0.9.

Test system: not listed separately
Test: ATG_M_32_TRANS: Attagene TRANS-FACTORIAL HepG2 Assay for M32 Transcription Factor (Internal Marker) (AID 2282984);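 also: transcript level of a background control reporter unit measured by RT-PCR and capillary electrophoresis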
Details: HepG2 Attagene TRANS M32 internal marker reporter
How it was run: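 Capillary electrophoresis of 6-FAM-labelled reporter fragments gives the signal; data fitted for gain over DMSO negative control. Source: HepG2 cells bearing transient multiple reporter transcription units, 24 h exposure.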

Row | Structure (SMILES) | outcome
1 | CCn1c2ccccc2c2ccccc21 | inactive
2 | CC(O)C#CC(C)O (stereo not given) | inactive
3 | Brc1ccccn1 | inactive
4 | O=C1OC(=O)c2ccc3c4c(ccc1c24)C(=O)OC3=O | inactive
5 | CC(C)(C)C(=O)C1C(=O)c2ccccc2C1=O | inactive
6 | OCCCCC(F)(F)C(F)(F)C(F)(F)C(F)(F)F | inactive
7 | O=S(=O)(Cl)C(F)(F)C(F)(F)C(F)(F)C(F)(F)C(F)(F)C(F)(F)C(F)(F)C(F)(F)F | inactive
8 | O=C1C=CC(=O)N1c1ccccc1 | inactive
9 | NC(=O)C(F)(F)C(F)(F)C(F)(F)C(F)F | inactive
10 | CC1=CCC(=O)O1 | inactive
11 | CC(C)OC(=O)COc1ccc(Cl)cc1Cl | inactive
12 | CCN(CCO)S(=O)(=O)C(F)(F)C(F)(F)C(F)(F)C(F)(F)C(F)(F)C(F)(F)C(F)(F)C(F)(F)F | inactive
13 | NCC(F)(F)C(F)(F)C(F)(F)C(F)(F)C(F)(F)C(F)(F)F | inactive
14 | CCCCOC(=O)[C@H](C)O | inactive
15 | Cc1ccc(S(=O)(=O)C(I)I)cc1 | inactive
16 | O=C1c2c(O)ccc(Nc3ccc(CCO)cc3)c2C(=O)c2c([N+](=O)[O-])ccc(O)c21 | inactive

Biological target: Nuclear receptor subfamily 4 group A member 2 (Homo sapiens) (UniProt P43354)
Test: ATG_NURR1_TRANS: Attagene TRANS-FACTORIAL HepG2 Assay for human Nuclear Receptor Related Protein 1 (NURR1) (AID 2282985)
Details: HepG2 Attagene TRANS reporter, mRNA readout
How it was run: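 HepG2 / transient MRTU transfection / 24 h compound exposure / RT-PCR + CE fluorescence of reporter mRNA / gain-of-signal vs DMSO.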

Sequence of Nuclear receptor subfamily 4 group A member 2 (Homo sapiens) (P43354 whole entry, looked up): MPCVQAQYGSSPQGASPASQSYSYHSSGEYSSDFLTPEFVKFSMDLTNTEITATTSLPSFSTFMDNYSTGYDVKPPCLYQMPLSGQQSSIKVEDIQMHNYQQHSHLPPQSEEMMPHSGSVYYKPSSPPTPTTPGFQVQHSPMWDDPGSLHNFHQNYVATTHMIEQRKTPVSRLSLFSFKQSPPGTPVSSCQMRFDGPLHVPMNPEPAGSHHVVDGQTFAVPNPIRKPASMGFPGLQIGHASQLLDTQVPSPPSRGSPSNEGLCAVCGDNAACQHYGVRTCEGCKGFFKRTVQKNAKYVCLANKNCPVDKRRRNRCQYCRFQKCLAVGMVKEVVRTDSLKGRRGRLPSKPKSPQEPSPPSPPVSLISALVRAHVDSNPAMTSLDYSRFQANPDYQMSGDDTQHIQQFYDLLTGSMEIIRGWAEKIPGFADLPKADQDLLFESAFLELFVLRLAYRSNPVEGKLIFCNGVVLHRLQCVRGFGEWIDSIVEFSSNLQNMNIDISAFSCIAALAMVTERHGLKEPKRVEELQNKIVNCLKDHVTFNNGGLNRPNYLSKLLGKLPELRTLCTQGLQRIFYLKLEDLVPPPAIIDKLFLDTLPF

Row | Structure (SMILES) | outcome | AC50
17 | CCn1c2ccccc2c2ccccc21 | inactive | –
18 | CC(O)C#CC(C)O (stereo not given) | inactive | –
19 | Brc1ccccn1 | inactive | –
20 | CC(C)OC=O | inactive | –
21 | O=C(Cl)C(F)(F)C(F)(F)C(F)(F)C(F)(F)C(F)(F)C(F)(F)C(F)(F)F | – | 38.9 µM (active)
22 | CC(C)(C)C(=O)C1C(=O)c2ccccc2C1=O | inactive | –
23 | O=C(F)C1(F)C(F)(F)C(F)(F)C(F)(F)C(F)(F)C1(F)F | inactive | –
24 | C#CC(O)CCC (stereo not given) | inactive | –
25 | O=C1C=CC(=O)N1c1ccccc1 | inactive | –
26 | O=C=NCc1cccc(CN=C=O)c1 | inactive | –
27 | CCN(CCO)S(=O)(=O)C(F)(F)C(F)(F)C(F)(F)C(F)(F)C(F)(F)C(F)(F)C(F)(F)C(F)(F)F | inactive | –
28 | CC(C)(C)c1cc(CCC(=O)OCC(COC(=O)CCc2cc(C(C)(C)C)c(O)c(C(C)(C)C)c2)(COC(=O)CCc2cc(C(C)(C)C)c(O)c(C(C)(C)C)c2)COC(=O)CCc2cc(C(C)(C)C)c(O)c(C(C)(C)C)c2)cc(C(C)(C)C)c1O | inactive | –
29 | CCCCOC(=O)[C@H](C)O | inactive | –
30 | O=C1c2c(O)ccc(Nc3ccc(CCO)cc3)c2C(=O)c2c([N+](=O)[O-])ccc(O)c21 | – | 30.4 µM (active)
